# Test results published in PubChem BioAssay AID1892 (NMMLSC, 2009).
# Among all 5,900 compounds or so, about 140 (2.4%) were called active. This excerpt belongs to a sample that is enriched for actives. Unmarked numbers belong to inactive results. No stated cut-off is given here; in the data, active means binding response below about 16% or above about 210%; inactive means in between.
# Target: Mitogen-activated protein kinase kinase kinase 2 (Homo sapiens) (UniProt Q9Y2U5)
# Experiment: modulators of MEK5 binding to wildtype MEKK2, confirmation, biochemical, single concentration, multiplex bead flow cytometry (AID 1892)
# Conditions: Alexa488-MEK5 binding to MEKK2 WT, at 10 µM, actives lie on both sides
row,Compound,binding response (% of control)
1,O=c1c2ccccc2c(-c2ccccc2)nn1Cc1ccccc1,100%
2,CCOc1cc(C(=O)OCC(=O)Nc2cccc(C)c2)ccc1OCC(=O)N1CCOCC1,106%
3,CN(C)CCCN(C(=O)c1ccc(S(=O)(=O)N2CCCc3ccccc32)cc1)c1nc2ccc(F)cc2s1,198%
4,Cn1ccc(=Nc2ccc(NC(=O)c3ccc(N=c4ccn(C)c5ccc([N+](=O)[O-])cc45)cc3)cc2)cc1,152%
5,Cc1cn(COC/C=C/c2ccccc2)c(=O)[nH]c1=O,103%
6,Cc1cccc(OCCNC(=O)CSc2ccc(C(F)(F)F)cc2[N+](=O)[O-])c1,104%
7,COc1cccc(NC(=S)NCCCN2CCOCC2)c1,109%
8,CN(C)CCCNC(=O)c1cc(C(=O)Cc2ccc(Cl)cc2)c[nH]1,106%
9,CCCn1c(=N)n(CC(=O)c2ccc(Cl)c(Cl)c2)c2ccccc21,144%
10,C=CCN1C=C2C(=O)C(C)(OC(=O)CCc3ccccc3)C(=O)C=C2C=C1c1ccc(C#N)cc1 (stereo not given),98%
11,O=C(c1ccco1)N1CCN(c2cccc(Cl)c2)CC1,93%
12,Cc1cccc(-c2ncc(CN3CCC(CO)(CCCc4ccccc4)CC3)cn2)c1,131%
13,CNC(=O)/C(=C\C=C\c1ccccc1)NC(=O)c1ccc([N+](=O)[O-])cc1,99%
14,O=C(Nc1ccc2ccccc2c1)Nc1ccc2snnc2c1,155%
15,CCCCOC(=O)c1ccc(N2C(=O)CC(N3CCN(C/C=C/c4ccccc4)CC3)C2=O)cc1 (stereo not given),124%
16,COc1ccc(S(=O)(=O)Nc2ccc3oc(C)c(C(C)=O)c3c2)cc1,95%
17,C#CCOCCOCCOCCNc1nc(N2CCN(C(=O)C([C@@H](C)CC)n3cc(C(N)COC(=O)C(F)(F)F)nn3)CC2)nc(N2CCN(C(=O)[C@H](CCCCN)n3cc(C(N)CC(C)C)nn3)CC2)n1 (stereo not given in full),191%
18,C=CCN(CC=C)S(=O)(=O)c1ccc(C(=O)Nc2sc3c(c2C(N)=O)CCCCC3)cc1,99%
19,O=C(O)/C(=C/c1cccnc1)NC(=O)c1ccccc1,103%
20,CCOC(=O)c1cc2c(nc1NC(=S)Nc1ccccc1)CC(C)(CC)OC2 (stereo not given),101%

row,Compound,binding response (% of control)
1,CCCc1nnc(SCC(=O)N2C(C)CCCC2C)n1CC (stereo not given),110%
2,COc1cc(-c2nc(-c3ccncc3)no2)cc(OC)c1OC,104%
3,COC(=O)c1cc(NC(=O)c2cc(C(C)(C)C)nn2Cc2cccc(C)c2)ccc1N1CCOCC1,102%
4,CCO[C@H]1OC(C(=O)N2CCOCC2)=C[C@@H](c2ccc3c(c2)OCO3)[C@@H]1CCCO,101%
5,Cc1ccc(CNC(=O)Cn2c(=O)c3sccc3n(Cc3cccc([N+](=O)[O-])c3)c2=O)cc1,103%
6,CCOC(=O)Cc1csc(NC(=O)CSc2nc(C)cc(=O)[nH]2)n1,92%
7,CCCCNC(=O)N1CCCC(N(C)CCc2ccc(OC)c(OC)c2)C1 (stereo not given),103%
8,Cn1c(=NC(=O)CSCC(=O)N2CCCCC2)sc2ccccc21,103%
9,CC(=O)Nc1ccc(N2CCOCC2)c(C(=O)Nc2cccc(C)c2)c1,102%
10,COc1cc(Br)c(-c2sc(Nc3ccccc3)n[n+]2-c2ccccc2)cc1OC,134%
11,CCN1CCN(c2nc(Nc3cc(OC)ccc3OC)nc(Nc3cc(OC)ccc3OC)n2)CC1,148%
12,CC(C)(C)NC(=O)c1cccc(NC(=O)Cc2ccc(Br)cc2)c1,100%
13,Cc1ccc(C)c(CN2CCC(CNC(=O)Nc3ccc(C)c(F)c3)CC2)c1,146%
14,CCC(C)OC(=O)C(C)Oc1ccc(-c2ccccc2)cc1 (stereo not given),106%
15,O=C(O)/C=C\C(=O)Nc1ccc(OCc2ccccc2)cc1,102%
16,O=C(Cc1cccc2ccccc12)Nc1ccc2oc(-c3ccccc3)nc2c1,115%
17,FC(F)(F)c1nc(-c2ccccc2)ncc1-c1nnnn1-c1ccccc1,96%
18,CN1C(=O)/C(=C\c2ccc(-c3ccccc3)o2)SC1=S,23%
19,C=CCn1c(P(C)(=O)O)nc2ccccc21,95%
20,Cc1cccc(CN2CCC(CNC(=O)Nc3ccc(F)c(Cl)c3)CC2)c1,126%

row,Compound,binding response (% of control)
1,CCN1CCN(c2ccc(S(=O)(=O)N3CCCCC3)cc2NC(=O)Cc2c(Cl)cccc2Cl)CC1,125%
2,Clc1ccc(-c2nnc(SCc3nc4ccccc4s3)o2)cc1,98%
3,Cc1ccc(S(=O)(=O)NC(=O)N2CCCC(C)(C)C2)cc1,101%
4,c1ccc(CN2CCC(N=C3NN=C(c4ccc5c(c4)OCCO5)CS3)CC2)cc1,164%
5,CCOc1nnc(C)c2c(C)n(-c3cccc(Cl)c3)nc12,86%
6,COCC(C)NC(=O)COc1nncc2ccccc12 (stereo not given),96%
7,CC(C)(C)c1nnc(NC(=O)C2c3ccccc3Oc3ccccc32)s1,93%
8,COc1ccc(NC(=O)Cn2nnc(C(=O)NCCc3ccc(OC)c(OC)c3)c2N)cc1,98%
9,CC(C)(C)NC(=O)Cn1cnc([N+](=O)[O-])n1,96%
10,C[N+](C)(C)CCNC(=O)c1c(O)c2c([nH]c1=O)CCCC2,101%
11,CN(C)c1ccc(/C=C2\NC(=S)N(Cc3ccccc3)C2=O)cc1,86%
12,COc1ccccc1CC(=O)Nc1ccc([N+](=O)[O-])cc1OC,100%
13,CC1(C)Cc2cccc(OCC(=O)N3CCN(c4ccc([N+](=O)[O-])cc4)CC3)c2O1,99%
14,COC(=O)c1c(NC(=O)COC(=O)[C@@H](NS(=O)(=O)c2ccccc2)C(C)C)sc2c1CCC2,96%
15,O=C(NCCN1CCOCC1)[C@H](Cc1ccccc1)N1C(=O)c2ccccc2C1=O,103%
16,N=C(N)SCc1cccc2ccccc12,105%
17,Cc1ccc(S(=O)(=O)/N=S(\C)C(C)C)cc1 (stereo not given),101%
18,COc1cccc(C2CC(c3ccccc3)=NN2S(=O)(=O)c2ccccc2)c1OC (stereo not given),98%
19,Cc1no[n+]([O-])c1COc1ccccc1/C=C1\NC(=S)NC1=O,99%
20,Cc1c(C#N)c2ncn(CC#N)c(=O)c2n1-c1ccccc1,99%
